A short description of experiment [1]: qHTS of pediatric cancer cell lines to identify multiple opportunities for drug repurposing: Primary screen for Rh41 cells (AID 1347108). Note: nearly all actives have a fitted effect of over 70% in size. The procedure, abridged: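 Phenotypic viability qHTS, 48 h compound exposure, CellTiter-Glo luminescence read-out; multi-concentration dosing so that potency and efficacy derive directly from the primary screen's curves.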
In general terms: In qHTS, concentration-response curves come from the screen itself.

A short description of experiment [2]: qHTS of pediatric cancer cell lines to identify multiple opportunities for drug repurposing: Confirmatory screen for NB1643 cells (AID 1347109). Note: nearly all actives have a fitted effect of over 45% in size. The procedure, abridged: (§1)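 Cells (500-1,000/well) in growth media were settled 5 h at 37 degrees C, then given compounds for 48 h. Viability was read as CellTiter-Glo luminescence. Primary runs used MIPE at 11 points (0.78 nM-46 µM) and NPC at 8 points (0.59 nM-46 µM); follow-ups used 11 points.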

The nature of experiment [3]: qHTS of pediatric cancer cell lines to identify multiple opportunities for drug repurposing: Confirmatory screen for SK-N-MC cells (AID 1347111).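 Note: cells exposed to compound for 48 h before the readout; nearly all actives have a fitted effect of over 70% in size.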 Put shortly: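 Metabolically active cells were quantified by ATP-dependent luminescence (CellTiter-Glo, 15 min at room temperature) following 48 h treatment. Cells had been plated at 500-1,000 per well and settled for 5 h beforehand.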

Experiment [4] in a line: qHTS of pediatric cancer cell lines to identify multiple opportunities for drug repurposing: Confirmatory screen for BT-12 cells (AID 1347112). Note: nearly all actives have a fitted effect of over 55% in size. Put shortly:
as §1

The nature of experiment [5]: qHTS of pediatric cancer cell lines to identify multiple opportunities for drug repurposing: Confirmatory screen for DAOY cells (AID 1347114). Note: nearly all actives have a fitted effect of over 65% in size. Put shortly: (§2)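 Viability measured as metabolically active cells via CellTiter-Glo luminescence following 48 hours of compound exposure, 11-point dilutions in confirmatory testing. 500-1,000 cells/well plated 5 hours before dosing; controls were DMSO and 2.3 µM bortezomib.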

A short description of experiment [6]: qHTS of pediatric cancer cell lines to identify multiple opportunities for drug repurposing: Confirmatory screen for SJ-GBM2 cells (AID 1347116). Note: nearly all actives have a fitted effect of over 60% in size. The procedure, abridged: as §2
The nature of experiment [7]: qHTS of pediatric cancer cell lines to identify multiple opportunities for drug repurposing: Confirmatory screen for BT-37 cells (AID 1347117). Note: nearly all actives have a fitted effect of over 55% in size. Put shortly:
as §1

The nature of experiment [8]: qHTS of pediatric cancer cell lines to identify multiple opportunities for drug repurposing: Confirmatory screen for TC32 cells (AID 1347118).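 Note: cells exposed to compound for 48 h before the read; nearly all actives have a fitted effect of over 65% in size.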 The procedure, abridged: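 TC32 cells, 500-1,000/well in growth medium, compound-treated 48 h at 37 °C; viability from CellTiter-Glo luminescence. Primary screen: MIPE 11-point (0.78 nM–46 µM final), NPC 8-point (0.59 nM–46 µM final); confirmatory at 11-point dilutions.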

A short description of experiment [9]: qHTS of pediatric cancer cell lines to identify multiple opportunities for drug repurposing: Confirmatory screen for A673 cells (AID 1347110).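 Note: cells exposed to compound for 48 h before the viability read; nearly all actives have a fitted effect of over 65% in size.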 Put shortly: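 Concentration-response curves came straight from titrations: 11 points (0.78 nM to 46 µM) for MIPE and several concentrations (0.59 nM to 46 µM) for NPC in primary, 11 points in follow-up. Readout: ATP luminescence at 48 h.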

The nature of experiment [10]: qHTS of pediatric cancer cell lines to identify multiple opportunities for drug repurposing: Confirmatory screen for NB-EBc1 cells (AID 1347115).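 Note: cells exposed to compound for 48 h before the viability read; nearly all actives have a fitted effect of over 45% in size.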 The procedure, abridged:
as §1

Potency data for 21 compounds are collected here from PubChem BioAssay (NCATS).

Results filed as inconclusive are left out. Activity calls are given as the source filed them. Calls come from the whole dose curve; as a rule, active = well fitted curve in the direction sought with a large enough effect; inconclusive = small, poorly fitted or top-dose-only effect, or another doubt; inactive = no such curve, though single readings can be large; an effect the other way counts as inactive or inconclusive.
Potency is the fitted concentration of half-maximal effect.

Take `CC(C)(C)C(=O)Oc1ccc2c(c1)nc(NC(=O)c1cccc([N+](=O)[O-])c1)n2CCCO`: the Potency entry in experiment [1] was “inactive”.

For `CCCNC(=O)NS(=O)(=O)c1ccc(Cl)cc1`, the Potency result in experiment [1] is “inactive”.

Regarding `NC(N)=Nc1nc(CSCC/C(N)=N/S(N)(=O)=O)cs1`, the Potency entry in [1] is “inactive”.

As for `CC1(C)CCC(CN2CCN(c3ccc(C(=O)NS(=O)(=O)c4ccc(NCC5CCOCC5)c([N+](=O)[O-])c4)c(Oc4cnc5[nH]ccc5c4)c3)CC2)=C(c2ccc(Cl)cc2)C1`, the results for the Potency in [1], in experiment [2] and in experiment [3] were 18.7 µM (active), 0.261 µM (active) and 18.5 µM (active), respectively. The Potency entry in experiment [4], in experiment [5], in experiment [6], in [7] and in experiment [8] was “inactive” throughout.

On to `O=C1c2ccccc2-[n+]2ccc3c([nH]c4ccccc43)c21`, for which the Potency in experiment [1] is 2.96 µM (active); in experiment [2], 2.08 µM (active); in [9] it was 2.93 µM (active); in experiment [4] it was 2.93 µM (active); in experiment [5], 1.85 µM (active); in experiment [10] it was 2.61 µM (active). Further, the values for the Potency in experiment [6], in experiment [7] and in experiment [8] were 2.61 µM (active), 1.04 µM (active) and 1.31 µM (active), respectively.

`NC1=N[C@@]2(c3cc(NC(=O)c4ccc(F)cn4)ccc3F)COC[C@@H]2CS1`: the Potency in [1] was 18.7 µM (active). Moreover, the Potency entry in [2], in [9], in [4], in [5], in experiment [10] and in experiment [6] was “inactive” each time. Also, the Potency result in experiment [7] and in experiment [8] was “inactive” throughout.

In the case of `O=C(O)CCc1nc(-c2ccccc2)c(-c2ccccc2)o1`, the Potency result in [1] was “inactive”.

Regarding `O=C1NC(=O)C(=Cc2ccc3c(c2)OC(F)(F)O3)S1`, the Potency result in experiment [1], in experiment [2], in experiment [4], in [10], in experiment [6] and in experiment [7] was “inactive” in each case. Besides, the Potency in experiment [5] was 26.1 µM (active).

In the case of `CC(=O)N(C)C1(c2ccccc2)CCN(CCC[C@]2(c3ccc(Cl)c(Cl)c3)CCCN(C(=O)c3ccccc3)C2)CC1`, the Potency in [1] was 18.7 µM (active).

Regarding `CO[C@H]1C=CC=C(C)C(=O)NC2=CC(=O)C(NCCN(C)C)=C(C[C@@H](C)C[C@H](OC)[C@@H](O)[C@@H](C)C=C(C)[C@@H]1OC(N)=O)C2=O`, the Potency was 16.5 µM (active) in experiment [9], 0.827 µM (active) in experiment [3], 18.5 µM (active) in experiment [5] and 1.17 µM (active) in [7]. Further, in experiment [6], the Potency entry is “inactive”.

Regarding `O=C1C(Cl)=C(NCCN2CCOCC2)C(=O)c2ncccc21`, the Potency in experiment [2] was 4.14 µM (active); in [9], 2.08 µM (active); in experiment [3] it was 1.04 µM (active); in experiment [4] it was 2.61 µM (active); in experiment [5] it was 7.37 µM (active); in [10], 5.85 µM (active). The Potency was 14.7 µM (active) in experiment [6], 1.47 µM (active) in experiment [7] and 1.04 µM (active) in experiment [8].

Take `CO[C@H]1C[C@@H]2CC[C@@H](C)[C@@](O)(O2)C(=O)C(=O)N2CCCC[C@@H]2C(=O)O[C@H]([C@H](C)C[C@@H]2CC[C@H](OCCO)[C@H](OC)C2)CC(=O)[C@H](C)C=C(C)[C@@H](O)[C@@H](OC)C(=O)[C@H](C)C[C@H](C)C=CC=CC=C1C`: the Potency result in [9], in experiment [4], in experiment [10] and in experiment [6] was “inactive” each time.

`O=C(Nc1cccc(Br)c1)c1cccc(S(=O)(=O)N2CCCCCC2)c1`: the Potency result in experiment [2], in experiment [9] and in experiment [6] was “inactive” in each case.

For `Nc1ncnc2c1ncn2[C@@H]1O[C@@H](CO)[C@H](O)[C@H]1O`, the Potency result in [9], in experiment [3], in experiment [4], in [5], in [10] and in experiment [6] was “inactive” throughout. Moreover, the Potency result in experiment [7] and in experiment [8] was “inactive” throughout.

`CCc1ccc(OCc2ccccc2C(=O)Nc2ccc3nc(C)cc(N)c3c2)cc1`: the Potency is 9.27 µM (active) in experiment [2]; 3.69 µM (active) in [9]; 0.827 µM (active) in experiment [3]; 9.27 µM (active) in experiment [4]; 8.27 µM (active) in experiment [10]; 11.7 µM (active) in experiment [6]. Besides, the Potency was 7.37 µM (active) in [7] and 1.17 µM (active) in experiment [8].

`CC=C(C)C(=O)O[C@H]1C(C)=C[C@]23C(=O)[C@@H](C=C(CO)[C@@H](O)[C@]12O)[C@H]1[C@@H](C[C@H]3C)C1(C)C`: the Potency entry in experiment [2], in experiment [4], in experiment [10], in [6] and in experiment [7] was “inactive” throughout.

On to `OC[C@H]1O[C@@H](n2cnc3c2NC=NC[C@@H]3O)C[C@H]1O`, for which the Potency is 1.04 µM (active) in experiment [9], 8.27 µM (active) in experiment [3] and 8.27 µM (active) in experiment [8]. For the same compound, the Potency result in experiment [4], in experiment [5] and in [10] was “inactive” throughout.

As to `CC(=O)O[C@]1(C(C)=O)CC[C@@H]2[C@@H]3C[C@H](C)C4=CC(=O)CC[C@]4(C)[C@H]3CC[C@@]21C`, the Potency entry in experiment [5] and in experiment [10] was “inactive” in each case.

Turning to `CC1(C)CCC2=C(O1)c1ccccc1C(=O)C2=O`, the Potency in [1] is 18.7 µM (active); in experiment [2] it was 23.3 µM (active); in [6], 1.31 µM (active); in experiment [7], 23.3 µM (active); in [8] it was 23.3 µM (active).

Turning to `CC(C)n1nc(-c2ccc3oc(N)nc3c2)c2c(N)ncnc21`, the Potency in [1] was 0.0235 µM (active); in experiment [9], 0.147 µM (active); in experiment [3], 0.0737 µM (active); in experiment [4] it was 0.117 µM (active); in experiment [5], 5.85 µM (active); in [6] it was 0.165 µM (active). The results for the Potency in [7] and in experiment [8] were 0.0369 µM (active) and 0.0465 µM (active), respectively.

For the compound `CNC1CCC(N(Cc2cccc(-c3ccncc3)c2)C(=O)c2sc3c(F)ccc(F)c3c2Cl)CC1` (stereo not drawn), the Potency in experiment [1] is 18.7 µM (active); in experiment [9] it was 20.8 µM (active); in [3], 11.7 µM (active); in [5], 20.8 µM (active); in experiment [7], 20.8 µM (active); in experiment [8], 13.1 µM (active). Also, in experiment [10], the Potency entry was “inactive”.
